Screens from PubChem.
Most compounds without a hit are left out; they make up all but 1.7% or so of the library.
Mtb hypoxia rep = inhibitors of hypoxia-regulated fluorescent reporter in Mycobacterium tuberculosis. M. tuberculosis hypoxia-regulated fluorescent reporter, fluorescence. fluorescence inhibition, % (concentration not given with the values). actives 0.1% (n = 300,000). AID 1159583; in the data active means fluorescence inhibition mostly above about 23%, no sharp cut-off; inactive means mostly below about 17%
CCHF vOTU inh = blocks the CCHF virus ovarian tumor domain protease; actives 0.55% (n = 370,000); CCHFV vOTU protease, Pep-AMC fluorescence; inhibition, % at 11.5 µM; AID 651958; in the data active means inhibition above about 30%
RN4220 kill = S. aureus RN4220 growth inhibition; OD600, 16 h; actives 0.33% (n = 330,000); inhibition, % (no concentration beside the values); AID 1259311; in the data active means inhibition above about 85%
BH1578 lux ind = induces V. cholerae light production without autoinducers; V. cholerae BH1578 lux reporter, luminescence, 6 h; AID 588436; actives 0.16% (n = 350,000); activation, % at 18.7 µM; in the data active means activation mostly above about 9.7%, no sharp cut-off
ugtP null kill = compounds lethal to S. aureus RN4220 ugtP deletion mutant; OD600 growth, 16 h; actives 0.54% (n = 330,000); growth inhibition, % (test concentration not listed); in the data active means growth inhibition above about 68%
PfHsp40 rescue = restores yeast growth despite PfHsp40 toxicity | S. cerevisiae expressing PfHsp40, growth rescue, ATP luminescence | growth rescue, % at 12.5 µM | actives 0.68% (n = 340,000) | AID 504582; in the data active means growth rescue above about 28%, passing the limit was not always enough;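 further: yeast W303a lacking pdr1 and pdr3 grown in galactose medium; growth measured after three days at 30 °C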
Hits are given with their value; – = inactive; · = not tested or not shown; + = active, no number; ! = a repeat was not active.

SMILES | Mtb hypoxia rep | CCHF vOTU inh | RN4220 kill | BH1578 lux ind | ugtP null kill | PfHsp40 rescue
COC1=C(Br)C(=O)c2ncccc2C1=O | · | 101 | · | – | · | –
CN1CCCN=C1COC(=O)C(O)(c1ccccc1)C1CCCCC1 (stereo not given) | · | – | · | 29 | · | –
CCCCCCCCN1C(=O)[C@H](CC(=O)NCc2cccs2)C[C@@]2(C(=O)OC)CCCCC=C12 | · | – | · | · | · | ·
CC1(C)CC(=O)C(C=Nc2ccccn2)=C(O)C1 | – | · | – | · | – | ·
Cc1c(N=Cc2cc(Br)cc(Br)c2O)cccc1C(=O)O | – | – | – | – | – | 58.9
N#Cc1c(N)nc2c(c1-c1ccccc1)CCCC2 | – | – | – | – | – | –
CCCCc1ccc(-n2c(Cc3cccs3)n[nH]c2=S)cc1 | – | – | – | – | – | 305
COc1ccc(OC)c(NC(=O)C2=C(C)Nc3ncnn3C2c2cccs2)c1 (stereo not given) | – | – | – | + | – | –
Cc1ccc(Cl)cc1NC(=O)C1CCCN(S(C)(=O)=O)C1 (stereo not given) | – | – | – | – | – | –
O=c1c2ccccc2nc(SCc2ccccc2Cl)n1Cc1ccccc1 | – | – | – | 26 | – | –
CCN(CC)c1ccc(C=NNS(=O)(=O)c2ccc(CNC(C)=O)cc2)cc1 | – | · | – | · | – | ·
Cc1ccc(Nc2c([N+](=O)[O-])ccc3c2=NC2(CCCCC2)N=3)cc1 | – | – | – | – | – | 59
CCN(CC)S(=O)(=O)c1ccc(Cl)c(NC(=O)COC(=O)c2ccc([N+](=O)[O-])o2)c1 | – | – | – | – | – | 49
CC1CC(C)C(=NNC(N)=O)C(C(O)CC2CCC(=O)NC2=O)C1 (stereo not given) | – | – | – | – | – | 33.4
N#CC(=NNc1cccc2ccccc12)c1nnc2n1CCCCC2 | – | · | – | · | – | ·
COc1cccc(C=NNC(=S)NCc2ccco2)c1OC | – | · | – | · | – | ·
C=CCC[C@H](Cc1ccc(F)cc1)C(=O)OC[C@H](Cc1c[nH]c2ccccc12)NC(=O)[C@@H](CC=C)CC(=O)NCCO | · | – | · | – | · | 47
COc1ccccc1C1CCN(C(=O)c2ccc(Cl)cc2)CC1 | – | – | – | – | – | 198.9
Cc1ccc(S(=O)(=O)N2CCOCC2)s1 | – | – | – | – | – | –
CC(COc1ccc(C=Cc2ccccc2)cc1)[N+](C)(C)C (stereo not given) | – | · | – | · | – | ·
COc1ccc(C=C(C(=O)N2CCCCC2C(=O)O)c2ccc(OC)c(OC)c2)cc1 (stereo not given) | – | · | – | · | – | ·
Cc1ccc(C(=O)CC(=O)c2cccc(F)c2)c(O)c1 | – | – | 88.2 | – | 94.2 | 395.9
Cc1ccc(-n2nc(C)cc2Nc2ncc(Cl)cc2Cl)cc1 | – | – | – | – | – | 93.4
c1ccc(N=Nc2ccc3cccccc2-3)cc1 | – | – | – | – | 95 | –
O=C(O)c1cn(C2CC2)c2cc(N3CCN(S(=O)(=O)c4ccc5c(c4)OCCO5)CC3)c(F)cc2c1=O | · | – | 99.4 | – | 100.3 | –
SMILES | Mtb hypoxia rep | CCHF vOTU inh | RN4220 kill | BH1578 lux ind | ugtP null kill | PfHsp40 rescue
COc1cc(NS(C)(=O)=O)ccc1Nc1c2ccccc2nc2ccccc12 | – | – | – | – | 100 | –
CC1CN(C(C)CO)C(=O)c2cc(N(C)C)ccc2OC1CN(C)S(C)(=O)=O (stereo not given) | – | · | – | · | – | ·
CCOc1ccc(/C=C/C(=O)c2c(O)c3ccccc3oc2=O)cc1 | – | – | – | – | 91.9 | –
O=C(CC1CC=CCCC(Cc2ccc(F)cc2)C(=O)OC(c2ccccc2)CNC1=O)NCCO (stereo not given) | – | · | – | · | – | ·
O=C(CC1CC=CCCC(Cc2ccc(F)cc2)C(=O)OCCNC1=O)NCCO (stereo not given) | – | · | – | · | – | ·
CCn1c(C)nc2cc(C(=O)NN=Cc3ccc(OC)c(O)c3)ccc21 | – | · | – | · | – | ·
COc1ccccc1C(=O)NC(=O)COC(=O)CNC(=O)c1ccc(Cl)cc1Cl | – | – | – | – | – | –
Cc1ccc(C)c(N2CCN(C3C(=O)Nc4ccccc4-n4nnnc43)CC2)c1 (stereo not given) | · | – | · | · | · | ·
COc1ccc(C(=O)C[n+]2cc(Br)cc3ccccc32)cc1[N+](=O)[O-] | – | – | – | – | – | –
Cc1ccc(F)c(C2=CC(=O)CC(c3ccc(F)cc3)C2)c1 (stereo not given) | – | · | – | · | – | ·
Oc1ccc(/C=N/Nc2ccc(C(F)(F)F)cn2)c(O)c1 | · | – | · | – | · | 421
Nc1ccc2nc(-c3cccc(-c4nc5ccc(N)cc5[nH]4)n3)[nH]c2c1 | – | – | – | – | – | –
